The full list was thinned out, with hits kept by preference.
Cycloheximide cs – Cycloheximide Counterscreen for Small Molecule Inhibitors of Shiga Toxin; cell reporter, cycloheximide protein synthesis inhibition counterscreen; max response, %; 300,000 compounds, 12% hits; AID 2314, 2010; in the data active means max response mostly above about 13%, no sharp cut-off; inactive means mostly below about 14%; further: read at 38.3 µM for the half of the compounds with a filed dose
Shiga inhibitor – A qHTS for Small Molecule Inhibitors of Shiga Toxin | Vero cells, Shiga toxin protein synthesis inhibition reporter | inhibition, % at 38.7 µM | 290,000 compounds, 9.2% hits | AID 2315, 2010; in the data active means inhibition mostly above about 28%, no sharp cut-off; inactive means mostly below about 43%
AmpC inh detg – qHTS Inhibitors of AmpC Beta-Lactamase (assay with detergent); P00811; AmpC hydrolysis of nitrocefin, absorbance 480 nm, 0.01% Triton; Potency, µM (series often up to 114 µM), actives largely listed as inhibitors; 370,000 compounds, 0.041% hits; AID 485294, 2010; further: nearly all actives have a fitted effect of over 25% in size
Target sequence (P00811 whole entry, looked up): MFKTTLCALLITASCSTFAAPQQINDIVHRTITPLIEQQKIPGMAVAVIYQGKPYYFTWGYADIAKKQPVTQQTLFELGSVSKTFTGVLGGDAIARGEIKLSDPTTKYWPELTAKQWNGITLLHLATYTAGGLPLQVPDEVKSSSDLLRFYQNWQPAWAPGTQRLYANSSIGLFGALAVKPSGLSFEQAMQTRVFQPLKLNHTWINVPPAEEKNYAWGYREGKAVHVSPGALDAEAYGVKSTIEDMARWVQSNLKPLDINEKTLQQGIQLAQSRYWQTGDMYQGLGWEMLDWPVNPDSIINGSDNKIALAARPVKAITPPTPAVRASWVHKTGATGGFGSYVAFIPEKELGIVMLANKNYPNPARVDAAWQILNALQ
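AmpC (5.3 nM in the dispensed reagent) in 20 mM phosphate pH 7.0 with 0.01% (detergent screen) or 0.0001% Triton X-100 was preincubated with compounds for 15 min at room temperature. Nitrocefin was then added from an 800 uM solution, and hydrolysis was followed at 480 nm.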
NS1 function inh – qHTS Assay for Inhibitors of Influenza NS1 Protein Function. Potency, µM (doses to about 46.1 µM). 270,000 compounds, 0.4% hits; calls by dose curve; further: actives are rising curves; nearly all actives have a fitted effect of over 50% in size
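Growth recovery, yeast-based: influenza A NS1 expressed in S. cerevisiae causes slow growth, and suppressors are detected by OD600. The parent strain without NS1 is used as positive control.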
AmpC no deterg – qHTS Inhibitors of AmpC Beta-Lactamase (assay without detergent); AID 485341, 2010; Potency, µM (highest dose often 57.1 µM), actives largely listed as inhibitors; AmpC nitrocefin hydrolysis, absorbance 480 nm, 0.0001% Triton; 330,000 compounds, 0.52% hits; further: nearly all actives have a fitted effect of over 20% in size
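AmpC (5.3 nM in the dispensed reagent) in 20 mM phosphate pH 7.0 with 0.01% (detergent screen) or 0.0001% Triton X-100 was preincubated with compounds for 15 min at room temperature. Nitrocefin was then added from an 800 uM solution, and hydrolysis was followed at 480 nm.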
A number is an active result; i = inactive; ? = inconclusive; nt = no result given. Unless noted, the call rests on the fitted dose curve; in most records, active means well fitted curve in the direction sought with a large enough effect; inconclusive means small, poorly fitted or top-dose-only effect, or another doubt; inactive means no such curve, though single readings can be large; an effect the other way counts as inactive or inconclusive.

SMILES	Cycloheximide cs	Shiga inhibitor	AmpC inh detg	NS1 function inh	AmpC no deterg
CCOC(=O)CNC(=O)CSc1nnc(Cn2c(=O)sc3ccccc32)n1C	17.6	i	?	i	i
Oc1ccc(Cn2c(-c3ccc(O)cc3)nc3ccccc32)cc1	nt	nt	nt	i	nt
COc1ccc(/C=N/NC(=O)c2cccnc2)c2ccccc12	i	i	i	i	i
Cc1ccc2nc(/C(C#N)=C/c3cccc(Br)c3)[nH]c2c1	nt	nt	i	nt	nt
CN(C)c1ccc(-n2cccc2/C=C/[N+](=O)[O-])cc1	i	i	i	nt	i
COc1ccc(C(=O)NCCc2nc3ccccc3[nH]2)cc1	nt	nt	i	nt	nt
COC(=O)c1cccc(C(=O)N2CCCC(CCC(=O)N(C)CCc3ccccn3)C2)c1 (stereo not drawn)	i	i	i	i	i
CC(C)(C)OC(=O)NCCc1nnc(S(=O)(=O)Cc2ccc(Cl)cc2Cl)o1	19	i	?	i	0.32µM
COc1cc2c(cc1OC)C(C)N(C(=O)c1cc3c(C)cc(C)cc3[nH]1)CC2 (stereo not drawn)	i	i	i	i	i
COC(=O)c1sc2cccc(F)c2c1S(=O)(=O)Nc1ccc(C)cc1Cl	nt	nt	i	nt	nt
COC(=O)CCCCCCCCC(=O)Nc1nc2ccccc2s1	i	i	i	i	i
O=C(Nc1ccc(-c2n[nH]c(=S)o2)cc1)c1ccccc1	i	i	i	i	i
O=C(CSc1ccc(-c2ccco2)nn1)NCc1ccc(Cl)cc1	i	i	i	i	i
O=C(Nc1ccccc1F)c1ccc(-c2cccc([N+](=O)[O-])c2)o1	22	63	i	i	i
COc1cc(NS(=O)(=O)c2ccc3c(c2)CCCN3C(C)=O)cc(OC)c1OC	i	i	i	nt	nt
Cc1ccc(CCNS(=O)(=O)c2ccc3c(c2)C(C(C)C)C(=O)N3)cc1 (stereo not drawn)	nt	nt	i	nt	nt
COc1ccc(OCCSc2nc3ccccc3n2CCC(=O)O)cc1	i	nt	i	i	i
CCCc1nnc(NC(=O)c2nc(S(=O)(=O)Cc3cccc(C)c3)ncc2Cl)s1	52	68	i	i	i
COc1ccc(C2C=C(c3ccc(Br)cc3)Nc3nnnn32)c(OC)c1 (stereo not drawn)	33	66	i	nt	nt
Cc1ccc(S(=O)(=O)c2nnn3c2nc(NC(C)c2ccccc2)c2sccc23)cc1 (stereo not drawn)	nt	nt	i	nt	nt
Cc1cccc(NCC(=O)N/N=C\c2ccc[nH]2)c1	i	i	i	i	i
CC1CN(CCCCOc2ccc3ccccc3c2)CC(C)O1 (stereo not drawn)	22.1	i	i	i	i
CCN(CC)S(=O)(=O)c1ccc(NC(=O)c2cccs2)cc1	i	i	i	i	i
CC(C(=O)Nc1ccc2c(c1)OCCO2)N(C)CC(=O)Nc1ccccc1Br (stereo not drawn)	nt	nt	i	nt	i
Cc1cc(N2CCOCC2)nc(SCC(=O)c2ccccc2)n1	50.9	95.8	i	i	i
SMILES	Cycloheximide cs	Shiga inhibitor	AmpC inh detg	NS1 function inh	AmpC no deterg
CCCOC1(C(F)(F)F)NC(=O)N(c2cccc(Cl)c2)C1=O (stereo not drawn)	nt	nt	i	nt	nt
CCOC(=O)/C=C/C(=O)Nc1nccs1	15	i	i	i	i
Cc1ccc(CCNC(=O)c2cn(C)c3ccc(S(=O)(=O)N4CCC(C)CC4)cc3c2=O)cc1	nt	nt	i	nt	nt
Cc1cccc(NC(=O)Nc2ccccc2[N+](=O)[O-])n1	24	i	i	i	i
N/C(=N\OC(=O)C(c1ccccc1)c1ccccc1)c1ccccn1	22	49	i	i	i
CCN(CC1CCCO1)C(=O)CCc1nnc(CCc2ccc(OC)cc2)o1 (stereo not drawn)	25	48	i	i	i
c1ccc(CSc2ccc(-c3cccnc3)nn2)nc1	21.0	50.4	i	nt	i
O=C(NC1CCCCC1)C(c1cc2c(cc1[N+](=O)[O-])OCO2)N1CCCCC1 (stereo not drawn)	i	54	i	i	i
Cn1c(=NC(=O)c2ccc(F)cc2)sc2cc(Br)ccc21	nt	nt	i	nt	nt
N/C(=N\OCc1ccc([N+](=O)[O-])cc1)c1ccccn1	i	i	i	i	i
C[C@@H]1Cc2c(O)c(O)cc(O)c2C(=O)O1	i	i	i	i	i
CCOC(=O)c1csc(NC(=O)CSc2nnnn2CC)n1	i	i	i	i	i
Cc1cnc(NC(=O)c2sc3ccccc3c2Cl)s1	57.2	63.5	i	i	i
COc1ccc(-c2ncc3ccccn23)cc1OC	24	i	?	i	i
CCN(CC)c1ccc(N2C(=O)/C(=C\c3cccs3)SC2=S)cc1	i	i	i	i	i
O=C1/C(=C/c2cccc(F)c2)Oc2cc(O)ccc21	22	40	i	i	i
CCc1c(C2(O)CCCCC2)[nH]c2ccc(C(F)(F)F)cc12	i	i	?	i	i
O=C(CP(=O)(c1ccccc1)c1ccccc1)Nc1nc2ccccc2s1	i	i	i	i	i
COc1ccccc1NCC(=O)c1ccc(C)c(C)c1	16	nt	?	i	i
CCOc1ccccc1NC(=O)C1CCN(S(=O)(=O)c2c(C)noc2/C=C/c2ccc(C)cc2)CC1	nt	nt	i	nt	nt
S=c1[nH]nc(-c2ccco2)n1-c1ccccc1Cl	33	67	i	i	i
CCn1c(CNC(=O)c2ccc(F)cc2)cc2ccccc21	30	i	i	i	i
CCC(C)NC(=O)Cc1c(C)c2cc3c(cc2oc1=O)OC(C)(C)CC3 (stereo not drawn)	40	63	i	i	i
COc1cccc(C2NC(=O)c3ccccc3O2)c1OC (stereo not drawn)	i	i	i	i	i
Cc1cc(N2CCC(C)CC2)nc(SCC(=O)c2ccccc2)n1	12.6	28.8	i	i	i
SMILES	Cycloheximide cs	Shiga inhibitor	AmpC inh detg	NS1 function inh	AmpC no deterg
Cc1nn(-c2ccccc2)c(Cl)c1/C=N/NC(N)=O	27	33	i	i	i
Cc1ccc(NC(=O)Nc2cc(S(=O)(=O)N(C)C)ccc2C)cc1	i	i	i	nt	25µM
O=C(COC(=O)c1n[nH]c(=O)c2ccccc12)Nc1ccccc1F	nt	nt	nt	nt	i
C/C(=N\OCc1ccccc1)c1c(O)cc(C(C)C)n(-c2ccccc2)c1=O	i	i	i	i	i
O=C(CSc1n[nH]c(=O)n1C1CC1)c1ccc2c(c1)OCCO2	37	57	i	i	i
CCOCCCNC(=O)c1cc(C)nn1-c1ccccc1	i	i	?	i	3.16µM
O=C(N/N=C/c1cccc(O)c1)c1cc(-c2ccccc2)nc2ccccc12	i	i	i	i	i
CCOC(=O)c1cccc(NC(=O)CSc2nnc(C)n2CC2CCCO2)c1 (stereo not drawn)	i	i	i	i	i
CC1=C(C(=O)Nc2ccc(C)cc2C)C(CC(C)C)n2nc(SCc3ccccc3C)nc2N1 (stereo not drawn)	nt	nt	i	nt	nt
